Positions count from the first letter of the chain named.
Each sequence was assayed against T1, SALL4 ZFC4 WT (HT-SELEX) (Mus musculus, UniProt Q8BX22 870-940) (assay: HT-SELEX; high values mean tight binding). Details: protein: recombinant; vector His6-GST; dsDNA, one strand shown.
T1 sequence: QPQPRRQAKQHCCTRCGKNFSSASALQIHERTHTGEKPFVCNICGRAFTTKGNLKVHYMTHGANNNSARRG
Summary of the method: (§1)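 Residues 870–940 of mouse SALL4, forming zinc finger cluster 4, were expressed recombinantly, purified, and 1 µg was incubated with library DNA (1.5 µg first cycle, 200 ng later) in 100 µl of 10 mM Tris–HCl pH 7.5, 50 mM NaCl, poly(dI-dC) and DTT for 10 min at room temperature. Washed Ni2+ bead-captured complexes were PCR-amplified and reselected for up to 6 cycles in triplicate, and the products were sequenced on MiSeq and scanned for 6-mers. Binding signal is the fold change in each canonical k-mer's read fraction compared with the initial random library.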
For CCATAG, the binding signal was 0.841 ± 0.0326 fold-change vs cycle 0. Work on CATTGC yielded a binding signal of 0.645 ± 0.0305 fold-change vs cycle 0. ATACCC was tested, and the binding signal was 0.85 ± 0.0409 fold-change vs cycle 0. GCAAAC gave a binding signal of 0.54 ± 0.031 fold-change vs cycle 0. Sequence GCAAAA has a binding signal of 0.804 ± 0.0195 fold-change vs cycle 0. AAGCTC gave a binding signal of 0.631 ± 0.0495 fold-change vs cycle 0. AAACCC showed a binding signal of 0.691 ± 0.0592 fold-change vs cycle 0. Sequence AACCAG has a binding signal of 0.772 ± 0.0439 fold-change vs cycle 0. Sequence GAGGAC has a binding signal of 0.456 ± 0.0333 fold-change vs cycle 0. With GCTTCA the binding signal was 0.635 ± 0.0338 fold-change vs cycle 0. Sequence TCCCGA has a binding signal of 0.394 ± 0.0144 fold-change vs cycle 0. In the case of AATTCT, the binding signal is reported as 2.05 ± 0.0669 fold-change vs cycle 0. For CTGAGA, the binding signal was 0.788 ± 0.03 fold-change vs cycle 0. In the case of ATTGTC, the binding signal is reported as 1.14 ± 0.0493 fold-change vs cycle 0. Work on TAAACA yielded a binding signal of 1.9 ± 0.127 fold-change vs cycle 0. In the case of TAGCAA, the binding signal is reported as 1.14 ± 0.0337 fold-change vs cycle 0. For CCTGAC, the binding signal was 0.451 ± 0.0407 fold-change vs cycle 0. Work on AGATCT yielded a binding signal of 1.31 ± 0.115 fold-change vs cycle 0. GGTGGA gave a binding signal of 0.462 ± 0.0279 fold-change vs cycle 0. In the case of CGTAAC, the binding signal is reported as 0.768 ± 0.0406 fold-change vs cycle 0. GACTAC showed a binding signal of 0.777 ± 0.0619 fold-change vs cycle 0. Work on AATGCG yielded a binding signal of 0.428 ± 0.0345 fold-change vs cycle 0. Sequence CTCTAC has a binding signal of 0.799 ± 0.0191 fold-change vs cycle 0. CATAAG gave a binding signal of 1.63 ± 0.0634 fold-change vs cycle 0. Sequence CAGAGC has a binding signal of 0.315 ± 0.0109 fold-change vs cycle 0. TAAGTA showed a binding signal of 2.21 ± 0.113 fold-change vs cycle 0. CTCGTC gave a binding signal of 0.385 ± 0.0153 fold-change vs cycle 0. TAGGAA was tested, and the binding signal was 1.42 ± 0.0275 fold-change vs cycle 0. CGGTTA was tested, and the binding signal was 0.677 ± 0.0447 fold-change vs cycle 0. CGTAGC gave a binding signal of 0.305 ± 0.0314 fold-change vs cycle 0. With ACAGGG the binding signal was 0.493 ± 0.038 fold-change vs cycle 0. With AATGCA the binding signal was 1.12 ± 0.0474 fold-change vs cycle 0. In the case of ACCCGA, the binding signal is reported as 0.382 ± 0.00644 fold-change vs cycle 0. CATAAC gave a binding signal of 1.83 ± 0.124 fold-change vs cycle 0. Work on CTAGGC yielded a binding signal of 0.314 ± 0.00866 fold-change vs cycle 0. TGCCAA showed a binding signal of 0.456 ± 0.0199 fold-change vs cycle 0. AAACGT showed a binding signal of 1.02 ± 0.0198 fold-change vs cycle 0. ATCTTG was tested, and the binding signal was 1.3 ± 0.0534 fold-change vs cycle 0. Work on TCCTAA yielded a binding signal of 1.43 ± 0.0908 fold-change vs cycle 0. AGTGTA was tested, and the binding signal was 1.32 ± 0.061 fold-change vs cycle 0.

What follows are sequences tested against T2, SALL4 ZFC4 R900W (HT-SELEX) (Mus musculus, UniProt Q8BX22 870-940, R900W) (assay: HT-SELEX; high values mean tight binding). Details: protein: recombinant; vector His6-GST; dsDNA, one strand shown.
T2 sequence: T1 sequence with R31W
Summary of the method: as §1
With CCATAG the binding signal was 0.91 ± 0.0505 fold-change vs cycle 0. With CATTGC the binding signal was 0.712 ± 0.0136 fold-change vs cycle 0. In the case of ATACCC, the binding signal is reported as 0.935 ± 0.04 fold-change vs cycle 0. GCAAAC showed a binding signal of 0.598 ± 0.00737 fold-change vs cycle 0. Sequence GCAAAA has a binding signal of 0.786 ± 0.0174 fold-change vs cycle 0. AAGCTC showed a binding signal of 0.76 ± 0.0539 fold-change vs cycle 0. In the case of AAACCC, the binding signal is reported as 0.77 ± 0.0294 fold-change vs cycle 0. AACCAG gave a binding signal of 0.91 ± 0.0252 fold-change vs cycle 0. GAGGAC gave a binding signal of 0.581 ± 0.0167 fold-change vs cycle 0. GCTTCA gave a binding signal of 0.769 ± 0.0139 fold-change vs cycle 0. Work on TCCCGA yielded a binding signal of 0.445 ± 0.019 fold-change vs cycle 0. For AATTCT, the binding signal was 1.99 ± 0.104 fold-change vs cycle 0. For CTGAGA, the binding signal was 0.922 ± 0.033 fold-change vs cycle 0. For ATTGTC, the binding signal was 1.21 ± 0.0499 fold-change vs cycle 0. With TAAACA the binding signal was 1.91 ± 0.125 fold-change vs cycle 0. TAGCAA gave a binding signal of 1.17 ± 0.0822 fold-change vs cycle 0. CCTGAC was tested, and the binding signal was 0.547 ± 0.0213 fold-change vs cycle 0. For AGATCT, the binding signal was 1.45 ± 0.063 fold-change vs cycle 0. GGTGGA showed a binding signal of 0.536 ± 0.0251 fold-change vs cycle 0. CGTAAC was tested, and the binding signal was 0.887 ± 0.0447 fold-change vs cycle 0. In the case of GACTAC, the binding signal is reported as 0.891 ± 0.0393 fold-change vs cycle 0. In the case of AATGCG, the binding signal is reported as 0.473 ± 0.0206 fold-change vs cycle 0. CTCTAC showed a binding signal of 0.917 ± 0.016 fold-change vs cycle 0. CATAAG showed a binding signal of 1.59 ± 0.055 fold-change vs cycle 0. Sequence CAGAGC has a binding signal of 0.382 ± 0.0231 fold-change vs cycle 0. TAAGTA was tested, and the binding signal was 2.23 ± 0.16 fold-change vs cycle 0. For CTCGTC, the binding signal was 0.487 ± 0.019 fold-change vs cycle 0. TAGGAA showed a binding signal of 1.51 ± 0.0439 fold-change vs cycle 0. In the case of CGGTTA, the binding signal is reported as 0.748 ± 0.0385 fold-change vs cycle 0. Work on CGTAGC yielded a binding signal of 0.356 ± 0.00868 fold-change vs cycle 0. ACAGGG showed a binding signal of 0.569 ± 0.0399 fold-change vs cycle 0. For AATGCA, the binding signal was 1.11 ± 0.069 fold-change vs cycle 0. Sequence ACCCGA has a binding signal of 0.46 ± 0.0102 fold-change vs cycle 0. CATAAC was tested, and the binding signal was 1.43 ± 0.0541 fold-change vs cycle 0. CTAGGC gave a binding signal of 0.38 ± 0.00705 fold-change vs cycle 0. In the case of TGCCAA, the binding signal is reported as 0.502 ± 0.00872 fold-change vs cycle 0. Work on AAACGT yielded a binding signal of 1.17 ± 0.0143 fold-change vs cycle 0. Work on ATCTTG yielded a binding signal of 1.44 ± 0.0813 fold-change vs cycle 0. For TCCTAA, the binding signal was 1.56 ± 0.119 fold-change vs cycle 0. Sequence AGTGTA has a binding signal of 1.43 ± 0.0767 fold-change vs cycle 0.

These sequences were tested against T3, SALL4 ZFC4 G921D (HT-SELEX) (Mus musculus, UniProt Q8BX22 870-940, G921D) (assay: HT-SELEX; high values mean tight binding). Details: protein: recombinant; vector His6-GST; dsDNA, one strand shown.
T3 sequence: T1 sequence with G52D
Summary of the method: as §1
Sequence CCATAG has a binding signal of 0.94 ± 0.039 fold-change vs cycle 0. CATTGC was tested, and the binding signal was 0.825 ± 0.0379 fold-change vs cycle 0. Sequence ATACCC has a binding signal of 0.962 ± 0.0418 fold-change vs cycle 0. GCAAAC showed a binding signal of 0.718 ± 0.0549 fold-change vs cycle 0. GCAAAA gave a binding signal of 0.873 ± 0.0736 fold-change vs cycle 0. Sequence AAGCTC has a binding signal of 0.866 ± 0.0327 fold-change vs cycle 0. AAACCC gave a binding signal of 0.845 ± 0.0633 fold-change vs cycle 0. Work on AACCAG yielded a binding signal of 0.941 ± 0.0329 fold-change vs cycle 0. GAGGAC was tested, and the binding signal was 0.671 ± 0.0146 fold-change vs cycle 0. For GCTTCA, the binding signal was 0.8419 ± 0.0056 fold-change vs cycle 0. Work on TCCCGA yielded a binding signal of 0.562 ± 0.0681 fold-change vs cycle 0. Sequence AATTCT has a binding signal of 1.8 ± 0.162 fold-change vs cycle 0. In the case of CTGAGA, the binding signal is reported as 0.951 ± 0.0498 fold-change vs cycle 0. ATTGTC gave a binding signal of 1.24 ± 0.0435 fold-change vs cycle 0. In the case of TAAACA, the binding signal is reported as 1.73 ± 0.187 fold-change vs cycle 0. In the case of TAGCAA, the binding signal is reported as 1.21 ± 0.0899 fold-change vs cycle 0. In the case of CCTGAC, the binding signal is reported as 0.654 ± 0.0358 fold-change vs cycle 0. Sequence AGATCT has a binding signal of 1.47 ± 0.0799 fold-change vs cycle 0. GGTGGA showed a binding signal of 0.619 ± 0.0493 fold-change vs cycle 0. CGTAAC was tested, and the binding signal was 0.922 ± 0.0472 fold-change vs cycle 0. GACTAC showed a binding signal of 0.967 ± 0.0652 fold-change vs cycle 0. AATGCG showed a binding signal of 0.61 ± 0.0401 fold-change vs cycle 0. CTCTAC showed a binding signal of 0.954 ± 0.0195 fold-change vs cycle 0. Sequence CATAAG has a binding signal of 1.45 ± 0.0676 fold-change vs cycle 0. With CAGAGC the binding signal was 0.524 ± 0.0543 fold-change vs cycle 0. For TAAGTA, the binding signal was 1.89 ± 0.229 fold-change vs cycle 0. In the case of CTCGTC, the binding signal is reported as 0.571 ± 0.0514 fold-change vs cycle 0. Sequence TAGGAA has a binding signal of 1.41 ± 0.0855 fold-change vs cycle 0. Work on CGGTTA yielded a binding signal of 0.801 ± 0.0326 fold-change vs cycle 0. CGTAGC was tested, and the binding signal was 0.479 ± 0.0718 fold-change vs cycle 0. For ACAGGG, the binding signal was 0.639 ± 0.0358 fold-change vs cycle 0. AATGCA gave a binding signal of 1.15 ± 0.0324 fold-change vs cycle 0. With ACCCGA the binding signal was 0.576 ± 0.0588 fold-change vs cycle 0. CATAAC gave a binding signal of 1.37 ± 0.0667 fold-change vs cycle 0. For CTAGGC, the binding signal was 0.509 ± 0.0429 fold-change vs cycle 0. TGCCAA showed a binding signal of 0.652 ± 0.0602 fold-change vs cycle 0. Work on AAACGT yielded a binding signal of 1.14 ± 0.0434 fold-change vs cycle 0. For ATCTTG, the binding signal was 1.38 ± 0.0795 fold-change vs cycle 0. TCCTAA gave a binding signal of 1.46 ± 0.14 fold-change vs cycle 0. Work on AGTGTA yielded a binding signal of 1.36 ± 0.1 fold-change vs cycle 0.

— article PMC9838217, “Structure of SALL4 zinc finger domain reveals link between AT-rich DNA binding and Okihiro syndrome”
